Assay outcomes deposited in PubChem by several laboratories.
Shown are actives, neighbours in structure and some others; about 1.8% of the full set was active somewhere.
NOD2 RIPK2 PPI: inhibitors of human NOD2-RIPK2 interaction; CHO BLA complementation NOD2-RIPK2, CCF4 ratio; 360,000 tested, 0.38% active; inhibition, % at 4.98 µM; O43353; in the data active = inhibition above about 21%;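 note: 0% = vehicle only and 100% = reference blocker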
TLR4 MyD88 comp: blocks binding of human TLR4 to MyD88 | O00206+Q99836 | HeLa CL3-4 TLR4/MyD88 BLA complementation, FRET ratio | inhibition, % at 8.4 µM | 200,000 tested, 0.18% active | AID 861; in the data active = inhibition above about 25%;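 note: 0% = vehicle and 100% = reference inhibitor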
Rtt109 Vps75: blocks Candida albicans Rtt109/Vps75 acetyltransferase activity; Q5AAJ8; purified Rtt109/Vps75, ThioGlo CoA-SH fluorescence, 4 h; inhibition, % at 34.9 µM; 330,000 tested, 0.16% active;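 active = inhibition of at least 50% in every replicate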
TLR9-MyD88 inh: inhibitors of human TLR9-MyD88 binding | 340,000 tested, 0.21% active | CHO BLA complementation TLR9-MyD88, CCF4 FRET ratio | AID 504734 | inhibition, % at 4.98 µM | Q9NR96+Q99836;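 active = inhibition above the mean over all tested compounds plus 3 SD, cut at about 21% in these data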;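 note: 0% = DMSO only wells and 100% = clavulanate BLA inhibitor control wells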
m5-HT2A agonist: mouse HTR2A agonism via beta-arrestin recruitment; P35363; CHO-K1 mHTR2A beta-arrestin complementation, luminescence; percent of 30 µM serotonin response; activation, % at 7.6 µM; 360,000 tested, 0.66% active;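 active = activation above a run cutoff, the mean activation of all tested compounds plus 3 SD, cut at about 14% in these data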;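 note: 0% = plate median of compound wells and 100% = 30 µM serotonin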
Target sequence (P35363 whole entry, looked up): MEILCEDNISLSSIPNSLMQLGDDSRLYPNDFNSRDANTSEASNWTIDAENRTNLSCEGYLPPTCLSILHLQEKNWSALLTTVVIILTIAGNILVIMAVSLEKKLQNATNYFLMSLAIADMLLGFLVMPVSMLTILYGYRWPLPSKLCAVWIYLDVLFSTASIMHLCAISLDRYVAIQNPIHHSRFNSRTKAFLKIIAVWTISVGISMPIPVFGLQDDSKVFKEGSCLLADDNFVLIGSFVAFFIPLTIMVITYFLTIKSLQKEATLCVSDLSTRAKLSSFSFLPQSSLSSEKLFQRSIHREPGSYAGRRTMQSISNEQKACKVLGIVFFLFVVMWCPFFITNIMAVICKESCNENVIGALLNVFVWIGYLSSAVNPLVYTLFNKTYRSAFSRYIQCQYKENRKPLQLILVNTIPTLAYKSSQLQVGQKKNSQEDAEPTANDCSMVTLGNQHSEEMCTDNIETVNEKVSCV
LANA-H2B inh: blocks KSHV LANA binding to histone H2A/H2B; Q9QR71; cell-free LANA-H2A/H2B peptide, fluorescence polarization; inhibition, % (no concentration beside the values); 320,000 tested, 0.6% active; in the data active = inhibition mostly above about 10%, no sharp cut-off; inactive = mostly below about 6.7%
OPRM1 ag: counter-screen for mouse HTR2A agonists: human mu opioid receptor agonists; shares compounds with m5-HT2A agonist; U2OS OPRM1 beta-arrestin PathHunter, luminescence; DMSO 0%, DAMGO 9.3 µM 100%; activation, % at 9.3 µM; 2,300 tested, 5.3% active;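 active = mean activation above the mean of DMSO-only wells plus 3 SD, cut at about 0.5% in these data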
m5-HT2A ag conf: mouse HTR2A agonism confirmed; AID 624381; 2,300 tested, 19% active; activation, % at 7.6 µM; CHO-K1 PathHunter beta-arrestin recruitment, luminescence; DMSO 0%, 30 µM serotonin 100%; shares compounds with m5-HT2A agonist;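 active = mean activation across triplicates above the hit threshold derived in the original primary screen, cut at about 15% in these data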
* = called active by the depositor; · = no result given.

SMILES	NOD2 RIPK2 PPI	TLR4 MyD88 comp	Rtt109 Vps75	TLR9-MyD88 inh	m5-HT2A agonist	LANA-H2B inh	OPRM1 ag	m5-HT2A ag conf
CC(C)=CCc1c2c(c(O)c3c(=O)c4c(oc13)-c1cc(O)c(O)cc1OC4C=C(C)C)C=CC(C)(C)O2 (stereo unspecified)	·	·	·	·	·	1	·	·
CC1(Cc2cccc(C(F)(F)F)c2)C(=O)Nc2ccc(-c3ccc(F)c(Cl)c3)cc21 (stereo unspecified)	-10	·	·	·	5	·	·	·
NS(=O)(=O)c1ccc(N2N=C(c3ccccc3)CC2c2ccccc2Cl)cc1 (stereo unspecified)	-12	·	7	-6	0	·	·	·
COC(=O)CCCC1=CC2=C(c3ccccc3)C(=O)C(C)(OC(=O)C3CCCC3)C(=O)C2=CN1CCc1ccccn1 (stereo unspecified)	0	·	12	-10	15*	2	0	-5
Cc1ccc(/C=N/NC(=O)CN2C(=O)CSc3ccccc32)o1	8	·	-4	-12	20*	2	-1	-3
C=CCNc1nc(NCCOc2ccccc2Cl)c2sc(-c3ccccc3)cc2n1	-4	·	·	·	-13	·	·	·
Cc1ccccc1Nc1nc(N)nc(CCl)n1	-9	·	-7	9	3	-3	·	·
O=C(CSc1nnc(NC(=O)C2CC2)s1)NCc1ccccc1Cl	5	·	-7	-4	5	0	·	·
COc1cc(CN2CCN(c3ncccn3)CC2)cc(OC)c1	-8	·	-5	11	21*	-13	-1	121*
Cc1cccc(-c2nnc(SCC(=O)Nc3cc(C)on3)n2C)c1	-8	·	1	7	18*	0	0	-4
O=C(c1cccc(S(=O)(=O)NCc2ccccc2)c1)N1CCCCC1	-10	·	-2	4	19*	0	0	3
Cc1noc(C)c1S(=O)(=O)NCc1ccc2c(c1)OCO2	-8	·	-7	5	32*	2	-1	-5
C=CCNC(=O)O/N=C/c1csc([N+](=O)[O-])c1	-6	·	8	·	17*	4	0	-2
COCCN(C(=O)COC(=O)CC1CCCCC1)c1c(N)n(Cc2ccccc2)c(=O)[nH]c1=O	-1	·	-5	-10	-1	4	·	·
O=C(Nc1ccccc1)C(O)C(O)C(=O)Nc1ccccc1 (stereo unspecified)	-10	7	12	3	24*	3	-1	-3
O=C(Nc1ccc2snnc2c1)N1CCSCC1	0	-9	8	-1	17*	0	0	3
CC(C)NC(=O)C1(C)CCCN1Cc1csc2ccccc12 (stereo unspecified)	14	·	·	·	-7	·	·	·
O=C(NC(=S)NC1CCCCCCCCCCC1)c1cccnc1	-8	1	-3	-2	17*	-2	0	1
Cc1cc(Cl)ccc1C(=O)C1CCCN(C(=O)c2cc(C(C)C)no2)C1 (stereo unspecified)	0	2	23	0	46*	-4	0	-5
Cc1ccc(-c2nn(-c3ccccc3)cc2CO)o1	3	0	17	-9	15*	4	-1	-3
COC[C@@H]1CCCN1[C@@H]1CS(=O)(=O)N[C@H]1COCc1ccccc1	7	·	·	·	-3	·	·	·
O=C1C2CCCN2C(=O)N1CCCCN1CCN(c2ccccc2)CC1 (stereo unspecified)	-5	-3	0	4	15*	0	-1	47*
O=C(N/N=C/c1ccc(F)cc1)c1c(O)c2ccccc2[nH]c1=O	-3	3	-4	-2	5	3	·	·
COc1cc(C(=O)NCC(c2cccs2)N2CCOCC2)ccc1OCc1ccc(Cl)cc1 (stereo unspecified)	1	·	·	-4	-6	·	·	·
NC(=O)c1ccsc1NC(=O)CSc1nncs1	8	·	1	-1	-18	·	·	·
SMILES	NOD2 RIPK2 PPI	TLR4 MyD88 comp	Rtt109 Vps75	TLR9-MyD88 inh	m5-HT2A agonist	LANA-H2B inh	OPRM1 ag	m5-HT2A ag conf
O=C(Nc1ccc2c(c1)OCCO2)C(CCc1ccccc1)N(Cc1ccccc1)Cc1ccccc1 (stereo unspecified)	-13	·	·	·	18*	·	-1	-6
Cc1ccc(NC(=O)CN(C)S(=O)(=O)c2ccc(Cl)s2)c(O)c1	0	·	6	3	18*	-6	-1	-1
Cc1ccc2c(c1)CCCN2S(=O)(=O)c1cccc(C(=O)Nc2ccccc2C(=O)O)c1	-14	·	21	-7	15*	0	-1	13
O=C(NC(=S)Nc1ccccc1N1CCCC1)c1ccc(F)cc1	6	-3	25	-7	-4	0	·	·
CCCc1cnc(N2CCN(C(=S)NC)CC2)nc1	0	·	0	-7	17*	-9	-1	1
CCOc1ccc(NS(=O)(=O)c2c(C(=O)N3CCCCCC3)c(C)n(C)c2C)cc1	-10	·	3	-2	-3	-2	·	·
CN(CC(=O)Nc1cccc(F)c1)C(=O)CCc1nc2cc(S(=O)(=O)N3CCOCC3)ccc2n1C	3	·	-4	2	-2	2	·	·
COc1ccccc1CNC(=O)CCC(=O)Nc1nnc(C)s1	-7	2	9	2	-1	-33	·	·
Cc1cc(C)nc(NC(=O)/C=C/c2ccccc2Cl)n1	9	-2	1	1	8	-8	·	·
Cc1ccccc1NS(=O)(=O)c1ccc(C(=O)N2CCN(S(=O)(=O)c3ccccc3)CC2)cc1	-12	·	0	-16	15*	2	0	0
COc1ccc(-c2cc(C(=O)NC3CCCC3)no2)cc1	-9	·	4	-9	25*	-3	0	-4
CCC1CCCCN1C(=O)c1cc(COc2ccc(-n3cncn3)cc2)on1 (stereo unspecified)	2	·	4	-18	4	0	·	·
Cc1ccc(C(c2sc3nc(C)nn3c2O)N2CCN(CCO)CC2)cc1 (stereo unspecified)	-7	·	0	-7	-9	-4	·	·
COc1cccc(C(=O)NCCS(=O)(=O)N2CCC(C)CC2)c1	1	·	-7	-4	14*	-1	0	-5
CC(C)CN1CCN(Cc2nc3ccccc3s2)CC1CCO (stereo unspecified)	-5	-4	4	-6	-3	-1	·	·
CC(C)(C)c1ccc(S(=O)(=O)NC(=O)C2(C)CCN2C(=O)C2(c3ccccc3)CC2)cc1 (stereo unspecified)	-17	·	·	·	18*	·	-1	-2
